Our source for the growth values is PubChem BioAssay (NCI).

Some test systems named below: HCT-15 colon; HT29 colon; SNB-75 CNS; SNB-19 CNS; U251 CNS; PC-3 prostate; SK-MEL-5 melanoma; UACC-62 melanoma; LOX IMVI melanoma; SK-MEL-28 melanoma; SK-MEL-2 melanoma; EKVX NSCLC; SN12C renal; UO-31 renal; TK-10 renal; ACHN renal; CAKI-1 renal; A498 renal; CCRF-CEM leukemia; MOLT-4 leukemia.
What all share (assay): NCI-60 one-dose screen, 48 h (100 = growth as untreated, 0 = no growth, -100 = all killed)
Holding throughout (details): 10 µM unless noted

Where “and” joins values, the source holds several entries; their conditions need not be identical. Equal values may be shown once. This is part of a sample that, as a whole, favours compounds with a hit. Of some 83,000 tested, about 20% had one in any assay.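 Values shown are percent growth following 48 h exposure of cells in 96-well plates to a single concentration of compound; below 10 was considered active.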 Calls of active or inactive are those of the source.

As to `CN(C)CCC(=O)c1ccc(Cl)cc1`, the growth in the assay on HCT-15 colon is 111% (inactive) and 116% (inactive); in the assay on HT29 colon it was 106% (inactive) and 100% (inactive); in the assay on SNB-75 CNS, 78.6% (inactive) and 114% (inactive); with SNB-19 CNS it was 95% (inactive) and 109% (inactive); in the assay with U251 CNS, 113% (inactive) and 111% (inactive); with PC-3 prostate, 92.5% (inactive) and 103% (inactive). Also, the growth in the assay on SK-MEL-5 melanoma was 103% (inactive) and 112% (inactive); in the assay on UACC-62 melanoma, 98.5% (inactive) and 101% (inactive); with LOX IMVI melanoma, 113% (inactive) and 92.2% (inactive); in the assay on SK-MEL-28 melanoma, 107% (inactive) and 115% (inactive); with SK-MEL-2 melanoma, 115% (inactive) and 118% (inactive); with EKVX NSCLC, 115% (inactive) and 124% (inactive). Moreover, the growth with SN12C renal was 97.9% (inactive) and 102% (inactive); with UO-31 renal, 87.3% (inactive) and 95.4% (inactive); with TK-10 renal, 105% (inactive) and 119% (inactive); in the assay on ACHN renal, 114% (inactive) and 105% (inactive); in the assay on CAKI-1 renal, 102% (inactive) and 106% (inactive); with A498 renal it was 121% (inactive) and 114% (inactive). For the same compound, the growth with CCRF-CEM leukemia was 93.2% (inactive) and 73.9% (inactive); with MOLT-4 leukemia, 94.7% (inactive) and 93.5% (inactive).
Consider `CN1C(=O)C(N=Nc2ccc([N+](=O)[O-])cc2)SC1=S` (configuration not stated), for which the growth with HCT-15 colon was 51.7% (inactive) and 50.8% (inactive); with HT29 colon it was 64.4% (inactive) and 80.4% (inactive); in the assay with SNB-75 CNS it was 85.9% (inactive) and 91.5% (inactive); in the assay on SNB-19 CNS it was 69.4% (inactive) and 81.4% (inactive); with U251 CNS it was 62.8% (inactive) and 69.4% (inactive); in the assay with PC-3 prostate, 55.5% (inactive) and 50.8% (inactive). Besides, the growth is 71.3% (inactive) and 73.7% (inactive) in the assay with SK-MEL-5 melanoma; 29.8% (inactive) and 38.4% (inactive) with UACC-62 melanoma; 41.9% (inactive) and 51.5% (inactive) in the assay with LOX IMVI melanoma; 86.6% (inactive) and 95.9% (inactive) in the assay on SK-MEL-28 melanoma; 52.2% (inactive) and 60.1% (inactive) with SK-MEL-2 melanoma; 117% (inactive) and 82% (inactive) in the assay with EKVX NSCLC. Moreover, the growth in the assay on SN12C renal was 62.4% (inactive) and 69.3% (inactive); with UO-31 renal it was 37.2% (inactive) and 49.9% (inactive); in the assay with TK-10 renal, 86.8% (inactive) and 101% (inactive); in the assay with ACHN renal it was 51.8% (inactive) and 56.5% (inactive); in the assay with CAKI-1 renal it was 103% (inactive) and 75.3% (inactive); in the assay with A498 renal, 85.5% (inactive) and 89.6% (inactive). Further, the growth was 54.5% (inactive) and 40.8% (inactive) in the assay on CCRF-CEM leukemia; 76.7% (inactive) and 70.5% (inactive) in the assay on MOLT-4 leukemia.
For `Cc1cc(O)c(C(C)C)cc1N`, the growth is 101% (inactive) and 104% (inactive) in the assay with HCT-15 colon; 101% (inactive) and 116% (inactive) in the assay on HT29 colon; 79% (inactive) and 97% (inactive) in the assay on SNB-75 CNS; 117% (inactive) with SNB-19 CNS; 104% (inactive) and 103% (inactive) in the assay on U251 CNS; 106% (inactive) and 98.4% (inactive) with PC-3 prostate. The growth in the assay on SK-MEL-5 melanoma is 106% (inactive) and 98.9% (inactive); in the assay on UACC-62 melanoma it was 97.5% (inactive) and 111% (inactive); in the assay with LOX IMVI melanoma it was 98.1% (inactive) and 94.7% (inactive); with SK-MEL-28 melanoma, 113% (inactive) and 111% (inactive); in the assay with SK-MEL-2 melanoma, 113% (inactive) and 119% (inactive); in the assay with EKVX NSCLC, 95% (inactive) and 104% (inactive). Further, the growth in the assay on SN12C renal was 114% (inactive); with UO-31 renal, 78% (inactive) and 95.5% (inactive); in the assay on TK-10 renal, 123% (inactive) and 117% (inactive); with ACHN renal, 93.3% (inactive) and 100% (inactive); in the assay with A498 renal, 92.3% (inactive) and 89.7% (inactive); with CCRF-CEM leukemia, 105% (inactive) and 88.4% (inactive). Moreover, the growth in the assay on MOLT-4 leukemia was 95.2% (inactive) and 103% (inactive).
On to `COc1ccc2c(=O)cc(-c3ccccc3)[nH]c2c1`, for which the growth in the assay with HCT-15 colon was 22.6% (inactive) and 19.2% (inactive); in the assay on HT29 colon, -3.3% (active) and 5.55% (active); in the assay on SNB-75 CNS, 13.8% (inactive) and 9.61% (active); in the assay with SNB-19 CNS, 29.6% (inactive) and 27% (inactive); in the assay with U251 CNS, 12.2% (inactive) and 15.6% (inactive); in the assay with PC-3 prostate, 18.5% (inactive) and 19.4% (inactive). Further, the growth is 21.5% (inactive) and 12.7% (inactive) in the assay with SK-MEL-5 melanoma; 38.4% (inactive) and 20% (inactive) in the assay on UACC-62 melanoma; 48.3% (inactive) and 49% (inactive) in the assay with LOX IMVI melanoma; 39.3% (inactive) and 70.8% (inactive) in the assay with SK-MEL-28 melanoma; 31.4% (inactive) and -8.1% (active) in the assay with SK-MEL-2 melanoma; 48.9% (inactive) and 18.9% (inactive) with EKVX NSCLC. Further, the growth in the assay on SN12C renal is 45.7% (inactive) and 42.7% (inactive); in the assay with UO-31 renal, 41.7% (inactive) and 8.7% (active); in the assay on TK-10 renal, 48.4% (inactive) and 63.7% (inactive); with ACHN renal, 54.4% (inactive) and 51.9% (inactive); with CAKI-1 renal, 24.6% (inactive); in the assay on A498 renal, 50.7% (inactive). For the same compound, the growth in the assay on CCRF-CEM leukemia was 14% (inactive) and 12.2% (inactive); with MOLT-4 leukemia, 26.9% (inactive) and 6.72% (active).
As for `CCOC(=O)C(C(=O)OCC)C(c1ccccc1)N1CCN(c2ccccc2)CC1` (configuration not stated), the growth with HCT-15 colon is 108% (inactive) and 94.8% (inactive); in the assay on HT29 colon, 107% (inactive) and 106% (inactive); in the assay with SNB-75 CNS, 94.7% (inactive) and 103% (inactive); in the assay with SNB-19 CNS it was 99.4% (inactive) and 110% (inactive); with U251 CNS, 105% (inactive) and 98% (inactive); with PC-3 prostate, 110% (inactive) and 109% (inactive). In addition, the growth was 105% (inactive) and 102% (inactive) in the assay on SK-MEL-5 melanoma; 98.7% (inactive) and 107% (inactive) with UACC-62 melanoma; 103% (inactive) and 98.4% (inactive) in the assay on LOX IMVI melanoma; 109% (inactive) and 111% (inactive) in the assay on SK-MEL-28 melanoma; 105% (inactive) and 100% (inactive) with SK-MEL-2 melanoma; 107% (inactive) and 103% (inactive) in the assay on EKVX NSCLC. The growth in the assay on SN12C renal is 98.2% (inactive) and 110% (inactive); in the assay on UO-31 renal, 73.8% (inactive) and 78.9% (inactive); in the assay with TK-10 renal it was 98.1% (inactive) and 113% (inactive); with ACHN renal it was 105% (inactive); in the assay on CAKI-1 renal, 112% (inactive) and 98.1% (inactive); with A498 renal, 139% (inactive) and 107% (inactive). Further, the growth is 95.9% (inactive) in the assay with CCRF-CEM leukemia; 103% (inactive) and 99.1% (inactive) with MOLT-4 leukemia.
As to `Fc1ccccc1Nc1n[nH]c(=S)s1`, the growth in the assay on HCT-15 colon was 98.3% (inactive); with HT29 colon, 103% (inactive); with SNB-75 CNS, 101% (inactive); with SNB-19 CNS, 104% (inactive); in the assay with U251 CNS it was 101% (inactive); in the assay on PC-3 prostate, 106% (inactive). The growth with SK-MEL-5 melanoma is 101% (inactive); with UACC-62 melanoma, 95.3% (inactive); in the assay with LOX IMVI melanoma it was 128% (inactive); in the assay with SK-MEL-28 melanoma, 102% (inactive); in the assay with SK-MEL-2 melanoma, 116% (inactive); with EKVX NSCLC, 136% (inactive). For the same compound, the growth with SN12C renal is 99.9% (inactive); in the assay on UO-31 renal it was 95.5% (inactive); with TK-10 renal, 115% (inactive); in the assay with CAKI-1 renal, 113% (inactive); in the assay with A498 renal, 94.6% (inactive); with CCRF-CEM leukemia, -60% (active). The growth with MOLT-4 leukemia was 114% (inactive).
As to `O=C1CCN(Cc2ccccc2)C(=S)N1`, the growth in the assay on HCT-15 colon was 99.2% (inactive) and 98.3% (inactive); in the assay on HT29 colon it was 121% (inactive) and 98% (inactive); with SNB-75 CNS it was 125% (inactive) and 83.2% (inactive); with SNB-19 CNS it was 105% (inactive) and 101% (inactive); in the assay on U251 CNS, 102% (inactive) and 98.7% (inactive); with PC-3 prostate it was 92.3% (inactive). The growth was 105% (inactive) and 108% (inactive) in the assay on SK-MEL-5 melanoma; 102% (inactive) and 98.9% (inactive) in the assay on UACC-62 melanoma; 105% (inactive) and 99.7% (inactive) with LOX IMVI melanoma; 126% (inactive) and 107% (inactive) with SK-MEL-28 melanoma; 107% (inactive) and 103% (inactive) in the assay with SK-MEL-2 melanoma; 111% (inactive) and 118% (inactive) in the assay on EKVX NSCLC. The growth in the assay on SN12C renal is 104% (inactive) and 95.6% (inactive); with UO-31 renal, 87.5% (inactive) and 83.7% (inactive); in the assay with TK-10 renal, 106% (inactive) and 89.6% (inactive); with ACHN renal, 104% (inactive) and 97.3% (inactive); in the assay with CAKI-1 renal, 101% (inactive) and 96.1% (inactive); in the assay with A498 renal it was 94.6% (inactive). Further, the growth was 86.3% (inactive) and 98.4% (inactive) with CCRF-CEM leukemia; 78.2% (inactive) and 98.5% (inactive) in the assay on MOLT-4 leukemia.
Take `O=S(=O)(Nc1ccccc1)C1CCCCC1`: the growth with HCT-15 colon is 109% (inactive) and 102% (inactive); with HT29 colon it was 99.1% (inactive) and 99.6% (inactive); in the assay with SNB-75 CNS it was 86.7% (inactive) and 94.7% (inactive); in the assay on SNB-19 CNS, 101% (inactive) and 107% (inactive); in the assay on U251 CNS it was 109% (inactive) and 102% (inactive); with PC-3 prostate, 92.6% (inactive) and 105% (inactive). For the same compound, the growth was 110% (inactive) with SK-MEL-5 melanoma; 92.6% (inactive) and 105% (inactive) in the assay on UACC-62 melanoma; 109% (inactive) and 95.5% (inactive) with LOX IMVI melanoma; 110% (inactive) and 108% (inactive) in the assay with SK-MEL-28 melanoma; 103% (inactive) with SK-MEL-2 melanoma; 104% (inactive) and 97.2% (inactive) in the assay on EKVX NSCLC. Also, the growth is 94.9% (inactive) and 120% (inactive) with SN12C renal; 77.2% (inactive) and 88.3% (inactive) in the assay on UO-31 renal; 103% (inactive) and 102% (inactive) in the assay on TK-10 renal; 110% (inactive) and 103% (inactive) in the assay with ACHN renal; 104% (inactive) and 95.9% (inactive) in the assay with A498 renal; 105% (inactive) in the assay on CCRF-CEM leukemia. In addition, the growth with MOLT-4 leukemia was 83% (inactive) and 92.4% (inactive).
